Experimental data published in PubChem BioAssay (NCATS).
A number with no mark means an inactive call. The call rests on the fitted dose curve; in most records, active means well fitted inhibition curve with a large enough effect; inconclusive means small, poorly fitted or top-dose-only effect; inactive means flat fitted curve, though single readings scatter.

These compounds were tested against Phosphoglycerate kinase, glycosomal (Trypanosoma brucei brucei) (UniProt P07378) (assay: qHTS Validation Assay to Find Inhibitors of Phosphoglycerate Kinase (AID 504547)). Details: enzymatic PGK inhibition, coupled luminescence read-out; series mostly up to 57.5 µM; activity, negative = inhibition: at the top concentration.
Chain of Phosphoglycerate kinase, glycosomal (Trypanosoma brucei brucei) (P07378 whole entry, looked up): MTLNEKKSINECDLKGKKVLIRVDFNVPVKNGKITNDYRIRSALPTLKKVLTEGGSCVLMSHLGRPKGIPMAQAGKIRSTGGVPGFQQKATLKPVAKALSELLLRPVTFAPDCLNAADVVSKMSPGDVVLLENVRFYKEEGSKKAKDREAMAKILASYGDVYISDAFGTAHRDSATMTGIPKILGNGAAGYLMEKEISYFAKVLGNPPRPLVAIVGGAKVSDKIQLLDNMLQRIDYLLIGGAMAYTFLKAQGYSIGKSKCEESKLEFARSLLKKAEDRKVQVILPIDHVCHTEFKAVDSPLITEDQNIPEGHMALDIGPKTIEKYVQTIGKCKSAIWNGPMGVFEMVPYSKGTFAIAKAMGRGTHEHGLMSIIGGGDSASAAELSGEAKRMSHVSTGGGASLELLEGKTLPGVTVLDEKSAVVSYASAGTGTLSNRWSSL
Source text: NIH Molecular Libraries Probe Production Network [MLPCN]
NIH Chemical Genomics Center [NCGC]
PI Name: Malcolm Walkinshaw, University of Edinburgh
Several species of the Trypanosomatidae family of parasitic protozoans cause a spectrum of diseases
throughout the tropical and subtropical world. Sleeping sickness, caused by two subspecies of Trypanosoma brucei, is endemic to areas of sub-Saharan Africa, while Chagas disease, a manifestation of Trypanosoma cruzi infection, is prevalent throughout Central and South America. In addition, many species of Leishmania are responsible for a range of cutaneous and visceral diseases, causing ulcers, destructive lesions and kalaazar, a lethal infection of the viscera. Collectively, these organisms infect 30 million people worldwide (~500 million live in endemic areas), and account for ~130,000 deaths annually. Given their debilitating and prevalent nature, trypanosomatid parasites impose a heavy medical, economic and social burden on entire populations, primarily in the developing world. The problem is further exacerbated by the fact that existing treatments have progressed little in the past 50 years, and current drugs show high toxicity and poor efficacy.
Blood-stream stages of T. brucei are entirely dependent on glycolysis as a source of ATP, and the tricarboxylic acid cycle and oxidative phosphorylation are both repressed. Glycolysis in axenically cultured T. cruzi, representing the intracellular pathogenic stage, is also essential for these parasites. […] Previous studies have shown that the glycolytic enzyme, phosphoglycerate kinase (PGK), is a viable target for drugs to kill these parasites.
NCGC Assay Protocol Summary:
Briefly, 3ul of substrate/PGK buffer (columns 1,2,5-48) are dispensed into Greiner white solid bottom 1536-well assay plates; columns 3-4 receive only TEA buffer as 0x PGK controls. Compounds are then transferred via Kalypsys pin tool equipped with 1536-pin array (10nl slotted pins, V&P Scientific, San Diego, CA). Following addition of compound, 1ul of GAPDH (100nM final concentration, all columns) is added to initiate the reaction (this upstream coupling enzyme is necessary for in-well production of PGK substrate, 1,3-bisphosphoglycerate (1,3-BPG), which is unstable and not commercially available). The plates are then incubated at room temperature for 60 minutes. Kinase-Glo Plus reagent is added (2ul) and plates incubated for 10 minutes, before being transferred to a ViewLux high-throughput CCD imager (PerkinElmer) wherein single end-point measurements of luminescence are acquired using a clear filter. All reagents are diluted in an assay buffer consisting of 100mM TEA (pH 7.6), 5mM MgCl2 and 0.01% Tween-20.

Row | Compound | activity, negative = inhibition
1 | C[C@]12CC[C@@H]3c4ccc(O)cc4CC[C@H]3[C@@H]1CC[C@@H]2O | 0.201%
2 | CCCC1O[C@@H]2C[C@H]3[C@@H]4CCC5=CC(=O)C=C[C@]5(C)[C@H]4[C@@H](O)C[C@]3(C)[C@]2(C(=O)CO)O1 (stereo not given in full) | -2.2%
3 | N[C@H](CO)C(=O)O | 12.4%
4 | CC1(C)CCC(NC(=O)[C@@H](N)CCC(=O)O)CC1 | 5.49%
5 | O=C(O)c1cc2cc(Cc3cccnc3)ccc2o1 | 7.83%
6 | Nc1cc(Cl)c(NC2=NCCN2)c(Cl)c1 | 1.15%
7 | CNCCC(Oc1ccccc1C)c1ccccc1 (stereo not given) | 0.285%
8 | CNCCC=C1c2ccccc2CCc2ccccc21 | 3.43%
9 | O=C1CCC(c2ccc(-n3ccnc3)cc2)=NN1 | 3.26%
10 | CN1C2CCC1CC(OC(=O)c1c[nH]c3ccccc13)C2 (stereo not given) | 13.1%
11 | C[N+]1(CCCCC[N+]2(C)CCCC2)CCCC1 | -0.739%
12 | CC(CCc1ccccc1)NCC(O)c1ccc(O)c(C(N)=O)c1 (stereo not given) | 10.7%
13 | COC(=O)[C@H]1[C@H]2C[C@H]3c4[nH]c5ccccc5c4CCN3C[C@H]2CC[C@@H]1O | 3.82%
14 | CC(C)C[C@H]1C(=O)N2CCC[C@H]2[C@]2(O)O[C@](NC(=O)[C@@H]3C=C4c5cccc6[nH]c(Br)c(c56)C[C@H]4N(C)C3)(C(C)C)C(=O)N12 | 6.24%
15 | CCC(NC(C)C)C(O)c1ccc(O)c(O)c1 (stereo not given) | 0.121%
16 | CCCn1c(=O)[nH]c(=O)c2[nH]cnc21 | 11.6%
17 | Oc1ccc(O)cc1 | -0.562%
18 | CC[C@H](C)C(=O)O[C@H]1CCC=C2C=C[C@H](C)[C@H](CC[C@@H]3C[C@@H](O)CC(=O)O3)[C@H]21 | 2.7%
19 | CC(C)COC(=O)OCN1C(=O)CN(CCN2CC(=O)N(COC(=O)OCC(C)C)C(=O)C2)CC1=O | 8.81%
20 | COc1cc(NS(C)(=O)=O)ccc1Nc1c2ccccc2nc2ccccc12 | -1.77%
21 | CC(=O)O[C@H]1C[C@@H]2CC[C@@H]3[C@H](CC[C@@]4(C)[C@H]3C[C@H]([N+]3(C)CCCCC3)[C@@H]4OC(C)=O)[C@@]2(C)C[C@@H]1[N+]1(C)CCCCC1 | 0.591%
22 | C[C@@H]1C(=O)NC2=Nc3cccc(Cl)c3CN21 | 0.189%
23 | N[C@@H](Cc1cnc[nH]1)C(=O)O | -3.04%
24 | C1CCc2nnnn2CC1 | 4.07%
25 | COc1cc2c(cc1O)CC[C@@H]1[C@@H]2CC[C@]2(C)[C@@H](O)CC[C@@H]12 | 0.375%
